Most compounds without a hit are left out; they make up all but 3.4% or so of the library.
MITF inh – MITF inhibitors, primary screen, biochemical, AlphaScreen, human. Microphthalmia-associated transcription factor (Homo sapiens), O75030. AlphaScreen MITF homodimerization, bead proximity signal. inhibition, % at 2.6 µM. 0.91% of 650,000 active. AID 1259374, 2018; in the data active = inhibition above about 50%;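 note: 0% = vehicle wells with protein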
TEAD-YAP inh – TEAD-YAP interaction inhibition, primary screen, TEAD-YAP interaction inhibitor project, luminescence, HEK-TIYL cells. 1.4% of 640,000 active. AID 1259422, 2018. inhibition, % at 9.12 µM. TEAD-Gal4/YAP UAS-luciferase luminescence; in the data active = inhibition above about 32%;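 note: 0% = median of test compound wells and 100% = reference inhibitor wells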
FBW7 act – FBW7 E3 ligase activators, primary screen, biochemical, AlphaScreen, human; F-box/WD repeat-containing protein 7 (Homo sapiens), Q969H0; AlphaScreen FBW7–phospho-cyclin E peptide binding, activator screen; normalized activity (activation), % at 26.1 µM; 0.13% of 650,000 active; AID 1259310, 2017; in the data active = normalized activity above about 1.9%;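 note: purified mutant Fbw7 with reduced substrate affinity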
Target sequence (Q969H0 whole entry, looked up): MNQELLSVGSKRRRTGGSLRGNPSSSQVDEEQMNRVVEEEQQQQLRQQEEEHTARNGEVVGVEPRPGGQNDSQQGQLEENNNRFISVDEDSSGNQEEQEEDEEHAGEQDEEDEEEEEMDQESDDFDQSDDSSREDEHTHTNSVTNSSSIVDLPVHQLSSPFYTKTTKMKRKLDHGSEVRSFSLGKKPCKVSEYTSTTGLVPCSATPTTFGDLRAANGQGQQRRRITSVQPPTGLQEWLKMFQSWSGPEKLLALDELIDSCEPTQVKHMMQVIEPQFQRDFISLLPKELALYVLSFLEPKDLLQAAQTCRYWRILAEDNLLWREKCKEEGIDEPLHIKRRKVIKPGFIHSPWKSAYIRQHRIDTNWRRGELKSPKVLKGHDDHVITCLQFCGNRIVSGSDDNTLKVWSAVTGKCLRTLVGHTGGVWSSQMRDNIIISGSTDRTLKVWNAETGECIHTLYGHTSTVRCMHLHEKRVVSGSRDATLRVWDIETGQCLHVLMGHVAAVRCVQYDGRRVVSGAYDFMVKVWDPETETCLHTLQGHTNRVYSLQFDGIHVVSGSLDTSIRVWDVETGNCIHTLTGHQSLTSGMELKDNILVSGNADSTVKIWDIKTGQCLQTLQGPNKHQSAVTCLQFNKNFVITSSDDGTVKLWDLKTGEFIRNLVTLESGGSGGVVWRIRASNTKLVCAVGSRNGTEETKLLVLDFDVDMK
GPR151 ag – activators of human GPR151, primary screen, cell-based, PathHunter beta-arrestin, luminescence; PathHunter beta-arrestin GPR151 cells; 1% of 650,000 active; G-protein coupled receptor 151 (Homo sapiens), Q8TDV0; activation, % at 11.2 µM; in the data active = activation above about 4.9%;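 note: 0% = median of compound wells and 100% = cells with positive control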
GPR151 confirm – GPR151 activators, triplicate retest, confirmation, cell-based, PathHunter beta-arrestin, luminescence; GPR151 PathHunter beta-arrestin cells, 90 min; % of EA-reagent control over plate median; activation, % at 11.2 µM; shares compounds with GPR151 ag; AID 1508609, 2020; 6,700 tested, under 10 active;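 active = mean percent activation across replicates above the confirmation screen cutoff of 4.91%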
GPR119 ag – GPR119 activators in beta-arrestin cells, counter-screen for GPR151 activator project, cell-based, PathHunter beta-arrestin, luminescence, triplicate | shares compounds with GPR151 ag | 90 min; 0 = compound-well median, 100 = enzyme-acceptor control | activation, % at 11.2 µM | 0.3% of 6,700 active | AID 1508611, 2020;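 active = mean percent activation in the counterscreen above 29.09%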;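 note: counterscreen on off-target GPR119 to flag nonselective hits from the GPR151 activator screen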
Active calls of the source: *; x = no result given; ! = not active in a repeat.

SMILES | MITF inh | TEAD-YAP inh | FBW7 act | GPR151 ag | GPR151 confirm | GPR119 ag
CCOC(=O)CNC(=O)c1ccc(OC)c(Br)c1 | -10.8 | -5.8 | -0.2 | 5.6* | -0.2 | 2.0
CS(=O)(=O)N(CC(N)=O)c1cc(Cl)cc(Cl)c1 | -2.8 | -2.7 | 0.0 | -0.8 | x | x
NS(=O)(=O)c1cc(C(=O)OCC(=O)NC2CCCCC2)c(Cl)cc1Cl | -13.4 | -0.7 | -0.1 | -0.1 | x | x
COc1ccc(C2C=C(c3cccc(Br)c3)Nc3nnnn32)cc1OC (configuration not stated) | -0.4 | 2.6 | 0.0 | 0.5 | x | x
CC(C)c1ccc(N(CC(=O)NCCSc2ccccc2)S(C)(=O)=O)cc1 | 20.1 | 3.4 | 0.5 | 20.6* | -0.6 | -0.2
CCS(=O)(=O)N1CCCC(C(=O)N2CCc3ccccc3C2)C1 (configuration not stated) | 5.4 | 4.1 | 0.2 | 0.4 | x | x
CCN(CC)C(=O)Cn1c(=O)n(-c2ccc(C)cc2)c(=O)c2oc3ccccc3c21 | 16.4 | 12.4 | -0.1 | 5.2* | -0.5 | -3.0
Cc1ccc(NC(=O)c2sc3nc(C)nc(N4CCN(c5ccccn5)CC4)c3c2C)c(Br)c1 | -0.7 | 0.9 | 0.0 | 8.8* | -0.6 | 11.2
CC(C)NC[C@H](O)COc1cccc2ccccc12 | -17.8 | 1.2 | 0.2 | 8.0*! | 1.7 | 4.6
Cc1ccccc1OCC(=O)NNC(=O)C(F)(F)F | -0.9 | -2.6 | 0.1 | 5.1* | 0.1 | -0.9
Oc1ccccc1/C=N/N1CCN(Cc2ccc(Cl)cc2)CC1 | 0.2 | 2.5 | -0.2 | 4.3 | x | x
Cc1nc(SCC(O)CCl)c([N+](=O)[O-])[nH]1 (configuration not stated) | 1.9 | -2.6 | 0.3 | 8.5* | 0.1 | 0.7
COc1ccc(/C=C/C(=O)N2c3ccc(OC)cc3C(C)=CC2(C)C)cc1 | 8.5 | -2.2 | -0.5 | 0.4 | x | x
CSc1ncc(CN2CCCC(N3CCN(c4ccccc4)CC3)C2)cn1 (configuration not stated) | 11.9 | -2.4 | 0.3 | 8.8* | -0.7 | -5.6
CC(=O)c1c(C)[nH]c(C(=O)COC(=O)c2ccc(-n3nc(C)cc3C)cc2)c1C | 0.3 | 10.3 | -0.1 | 7.7* | 0.5 | 5.9
Cc1cc(NCC2CCCO2)nc(Nc2ccc(N3CCOCC3)cc2)n1 (configuration not stated) | 3.6 | 19.9 | -0.1 | 4.9* | -0.4 | -6.6
Cc1ccnc(Nc2ccc(N3CCN(C(=O)C4CCCC4)CC3)nn2)c1 | 5.5 | 6.1 | 1.0 | 5.1* | -0.1 | -2.1
Cc1ccc(C(=O)Oc2cc(N)n(S(=O)(=O)c3ccc(C)cc3)n2)cc1 | 10.3 | -12.8 | 0.2 | 1.1 | x | x
FC(F)(F)COc1nc(Nc2ccc(OC(F)(F)F)cc2)nc(NC2CC2)n1 | -3.2 | -2.4 | 0.0 | 0.5 | x | x
Cc1c(C(=O)NCc2nnc(SCC(=O)N3N=C(c4cccs4)CC3c3ccc(F)cc3)n2-c2ccccc2)cccc1[N+](=O)[O-] (configuration not stated) | 9.8 | 4.8 | 0.1 | 1.2 | x | x
CNC(=O)c1cc(F)ccc1Nc1cc(Nc2cccc(OC)c2)ncc1C(F)(F)F | -10.3 | 14.2 | -0.1 | 9.3* | 0.5 | -1.4
CC(=O)OC1C2CC(C1I)C(C(F)(F)F)(C(F)(F)F)N2 (configuration not stated) | 10.0 | 0.8 | 0.0 | -0.3 | x | x
CC1CN(C(=O)Cn2c(C(F)(F)F)nc3ccccc32)CC(C)O1 (configuration not stated) | 0.8 | 4.2 | 0.0 | 3.1 | x | x
COCCCN1C(=S)NC2c3ccccc3OC1(C)C2C(=O)Nc1ccc(OC)cc1 (configuration not stated) | 11.9 | -4.1 | 0.1 | -0.5 | x | x
CCOc1ccc(-c2nnn(CC(C)=O)n2)cc1 | -8.8 | -68.4 | -0.2 | 10.0* | 0.1 | 14.2
SMILES | MITF inh | TEAD-YAP inh | FBW7 act | GPR151 ag | GPR151 confirm | GPR119 ag
CN1CCN(c2ccc(-c3nc(NCCN4CCOCC4)c4ncn(-c5ccsc5)c4n3)cc2)CC1 | -2.1 | 9.5 | -0.1 | 2.1 | x | x
CCN(CC)c1ccc(/C=N/n2c(-c3cccnc3)n[nH]c2=S)c(O)c1 | 12.7 | 26.9 | -0.2 | 1.7 | x | x
COc1ccc(-c2nn(-c3ccccc3C)cc2CN2CCNC(=O)C2)cc1F | 2.7 | -5.0 | 0.4 | -1.0 | x | x
CC(C)(C)C(=O)NC(=O)Nc1ncc(S(C)(=O)=O)c(-c2ccc(C(F)(F)F)cc2)n1 | -2.7 | -0.7 | -0.1 | 8.0* | -0.7 | -5.3
CCn1c(C(=O)O)c(CNC2CCCC2)c2ccc(C)cc21 | 5.7 | -1.7 | 0.4 | 8.4* | -0.4 | 3.8
COc1ccc(/C=C2\C=C(c3ccccc3)N(c3ccc(-c4ccccc4)cc3)C2=O)cc1 | 6.5 | 7.9 | 0.1 | 7.0* | 1.2 | 5.6
CCOC(=O)N1CCN(C(=O)Nc2ccc(Cl)cc2Cl)CC1 | -28.6 | 5.6 | 0.1 | 5.1* | -0.5 | -7.7
CCNC(=S)Nc1ccc(Cl)c(S(=O)(=O)N2CCOCC2)c1 | 12.1 | -2.3 | -0.1 | 6.6* | -0.5 | -6.9
C=CCc1cc(OC)ccc1OCCN1CCCCC1 | 33.0 | -1.8 | -0.1 | -0.2 | x | x
Cc1cccc(C)c1OCC(=O)Nc1ccc(F)cc1 | 2.0 | 8.5 | 0.2 | -0.1 | x | x
CC(C)OC(=O)CCC/C=C\C[C@@H]1[C@@H](/C=C/[C@@H](O)CCc2ccccc2)[C@H](O)C[C@@H]1O | -6.3 | x | x | 5.4* | 0.0 | -1.5
CCOc1ccc(N(CC)C(=O)CCc2nc(-c3ccc(C)cc3)no2)cc1 | 5.0 | 11.7 | 0.0 | -0.3 | x | x
Cc1cccc(-n2ncc3c(=O)n(CC(=O)NCc4ccc(F)cc4)cnc32)c1C | 0.3 | -20.0 | 0.0 | 1.6 | x | x
N/C(=N\OC(=O)c1ccccc1I)c1ccccn1 | -14.0 | -26.8 | 0.0 | -5.4 | x | x
COc1ccc(NC(=O)CCCC(=O)OCC(F)(F)C(F)F)cc1 | 13.2 | 9.0 | 0.1 | 5.0* | 0.1 | 6.0
NC(=O)COC(=O)/C=C/c1ccc(Cl)cc1 | 3.1 | 3.1 | 0.0 | 5.6* | 0.4 | 0.0
O=C(O)CC1(CC(=O)Nc2ccc(F)cc2F)CCCC1 | -4.0 | 2.0 | 0.0 | -2.0 | x | x
CCCC(=O)Nc1ccccc1NC(=O)Cc1ccc(OC)cc1 | 15.9 | -0.5 | 0.0 | 5.4* | -0.3 | -12.1
Nc1c(C(=O)O)[nH]c(=O)[nH]c1=O | 18.0 | 4.5 | 0.1 | 5.1* | -0.5 | -7.6
COC(=O)C1=C(C(=O)OC)[C@@H]2N(C)c3ccccc3[C@@]23CCC(=O)N(CCCOC(C)C)C3=N1 | -4.2 | x | 0.1 | 7.2* | -0.9 | -6.9
O=C(NCCC1=CCCCC1)c1ccc(N2CC3CC(C2)c2cccc(=O)n2C3)c(NC(=O)c2c(F)cccc2F)c1 (configuration not stated) | 4.3 | -3.5 | 0.0 | 8.0* | 0.1 | 3.0
